Experimental data as given in PubChem BioAssay (EPA / NIEHS).
“And” between values parts separate entries of the source, which are not always exact repeats. Identical values can stand only once. Inconclusive results are not listed. More than one record can exist for a structure, and the calls need not agree. The source made the active and inactive calls. Rule for the calls, unless noted: active = hit-call score of the fitted dose curve at least 0.9, where 1 is the maximum; inconclusive = response in the unintended direction; inactive = score below 0.9.

Experiments:
[1] = Tanguay_ZF_120hpf_OTIC_legacy: (Legacy) Oregon State University Tanguay Lab 120 Hour Post-fertilization zebrafish Assay for Otic Vesicle Malformation (AID 2283639)
In short: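 Statically exposed wild-type 5D zebrafish embryos, kept sealed and dark at 28C through 120 hours post fertilization, were examined by brightfield microscopy for otic vesicle defects. Responses were recorded as present or absent and analysed relative to DMSO.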

[2] = Tanguay_ZF_120hpf_PE_legacy: (Legacy) Oregon State University Tanguay Lab 120 Hour Post-fertilization zebrafish Assay for Pericardial Edema (AID 2283640);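 for AC50: potency for increased incidence of pericardial edema versus DMSO baseline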
In short: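 Embryos from wild-type 5D adults were staged, then dosed in 0.64% DMSO. They were kept sealed in the dark at 28C until 120 hpf. Pericardial edema was then recorded as present or absent.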

[3] = Tanguay_ZF_120hpf_BRAI_legacy: (Legacy) Oregon State University Tanguay Lab 120 Hour Post-fertilization zebrafish Assay for Brain Malformation (AID 2283641)
In short: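 Wild-type 5D larvae, static waterborne exposure to 120 hpf, 28C, 0.64% v/v DMSO. Brightfield scoring of brain defects, binary; dead embryos excluded. Positive ctrl 5uM trimethyltin chloride.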

[4] = Tanguay_ZF_120hpf_SOMI_legacy: (Legacy) Oregon State University Tanguay Lab 120 Hour Post-fertilization zebrafish Assay for Somite Malformation (AID 2283647)
In short: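 Read-out: presence or absence of somite malformation in 120 hpf larvae, gain-of-signal relative to DMSO baseline. Embryos lacked chorion (pronase, 4 hpf) and were exposed statically from 6 hpf at 28C; dead larvae not scored.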

[5] = Tanguay_ZF_120hpf_PFIN_legacy: (Legacy) Oregon State University Tanguay Lab 120 Hour Post-fertilization zebrafish Assay for Pectoral Fin Malformation (AID 2283648);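 note: each larva judged yes or no for fin defect by brightfield with dead larvae skipped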
In short: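 Binary pectoral fin malformation call at 120 hpf by brightfield microscopy; 5D wild-type zebrafish, chorion removed at 4 hpf, one embryo per well from 6 hpf, static exposure at 28C; DMSO (0.64% final) as baseline.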

[6] = Tanguay_ZF_120hpf_CFIN_legacy: (Legacy) Oregon State University Tanguay Lab 120 Hour Post-fertilization zebrafish Assay for Caudal Fin Malformation (AID 2283649)
In short: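 Binary presence or absence of caudal fin malformation at 120 hpf, read by brightfield microscopy, with DMSO as baseline. Larvae came from 5D wild-type embryos exposed statically from 6 hpf at 28C after pronase dechorionation.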

[7] = Tanguay_ZF_120hpf_CIRC_legacy: (Legacy) Oregon State University Tanguay Lab 120 Hour Post-fertilization zebrafish Assay for Circulatory Malformation (AID 2283651)
In short: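 Embryos are dechorionated at 4 hpf, plated one per well at 6 hpf, then held under static exposure at 28C until 120 hpf. Malformations are recorded as binary calls; mortality excludes other endpoints.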

[8] = Tanguay_ZF_120hpf_NC_legacy: (Legacy) Oregon State University Tanguay Lab 120 Hour Post-fertilization zebrafish Assay for Notochord and Tail Malformation (AID 2283656)
In short: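 Binary scoring of notochord distortion by brightfield microscopy; embryos dying were not scored. Wild-type Tropical 5D embryos, chorion removed, exposed singly and statically from 6 to 120 hpf, 28C, sealed, 0.64% DMSO.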

[9] = read-out: xenobiotic metabolism (CYP1A1), CYP1A1 (gene 1543); experiment: CLD_CYP1A1_6hr: CellzDirect (CLD) Gene Expression Assay for xenobiotic metabolism (CYP1A1) at 6 hours (AID 2283661)
In short: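 Read-out 6 h post-dose: qNPA chemiluminescent quantitation of transcript induction against 0.2% DMSO. Cells were cultured primary human hepatocytes from two separate donor preparations; phase-contrast morphology annotated apparent cytotoxicity.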

[10] = Tanguay_ZF_120hpf_TR_legacy: (Legacy) Oregon State University Tanguay Lab 120 Hour Post-fertilization zebrafish Assay for Touch Response (AID 2283667)
In short: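 Binary touch-response call at 120 hpf, analysed as gain of signal versus DMSO baseline. Wild-type 5D larvae, static exposure at 28C, 0.64% DMSO final; 5uM trimethyltin chloride as positive control.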

[11] = Tanguay_ZF_120hpf_PIG_legacy: (Legacy) Oregon State University Tanguay Lab 120 Hour Post-fertilization zebrafish Assay for Pigmentation Malformation (AID 2283650)
In short: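 Brightfield scoring of pigmentation malformation at 120 hpf, recorded as binary present/absent per larva. Exposure: dechorionated 5D wild-type embryos, one per well, static from 6 hpf at 28C, final DMSO 0.64% (vol/vol). Dead embryos not scored.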

[12] = Tanguay_ZF_120hpf_SWIM_legacy: (Legacy) Oregon State University Tanguay Lab 120 Hour Post-fertilization zebrafish Assay for Swim Bladder Malformation (AID 2283654);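 note: swim bladder malformation in each larva scored yes or no under brightfield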
In short: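 Tropical 5D embryos dechorionated at 4 hpf; 1 embryo/well from 6 hpf; static, sealed, dark exposure at 28C until 120 hpf; final DMSO 0.64%; 5uM trimethyltin chloride positive control; swim bladder defect recorded yes/no; dead embryos not scored.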

[13] = system: Thyroperoxidase (TPO), gene 54314; experiment: CCTE_Simmons_AUR_rTPO: CCTE's Amplex UltraRed Assay for Thyroperoxidase (TPO) Inhibition, Simmons Lab (AID 2283662);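 note: potency for loss of signal meaning inhibition of peroxidase activity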
In short: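 Rat thyroid microsomal TPO + 25 uM AUR in 200 mM K phosphate; cpd 5 nM–87.5 uM [final], 8 conc, 0.5% DMSO; 300 uM H2O2 starts rxn; 37C dark 30 min; endpoint FI 544/590 nm; n=3.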

[14] = CCTE_Simmons_CellTiterGLO_HEK293T: Viability Assessment in CCTE's Assays for Thyroperoxidase (TPO) Inhibition, Simmons Lab (AID 2283665);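 for AC50: cells exposed to compound for 24 h before readout; actives reduce ATP signal below DMSO vehicle meaning cytotoxicity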
In short: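 Cells were seeded overnight, then exposed to an eight-point series up to 87.5 uM final for 24 hours. CellTiter-Glo reagent was added and luminescence read after 20 min, giving ATP-based viability versus DMSO.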

[15] = read-out: solute carrier (SLC22A6), SLC22A6 (gene 9356); experiment: LTEA_HepaRG_SLC22A6: Life Technologies and Expression Analysis (LTEA) Assay for solute carrier (SLC22A6) using HepaRG (AID 2283653; active = hit-call score of the fitted dose curve at least 0.9, where 1 is the maximum; inactive = score below 0.9); conditions: mRNA level, 48 h; actives raise or lower the signal
In short: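 Read-out is SLC22A6 transcript level by qRT-PCR, normalised to three housekeeping genes and fitted for gain or loss relative to 0.5% DMSO vehicle. Human HepaRG cells received chemicals at up to 100 uM for 48 h.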

[16] = read-out: solute carrier (SLC10A1), SLC10A1 (gene 6554); experiment: LTEA_HepaRG_SLC10A1: Life Technologies and Expression Analysis (LTEA) Assay for solute carrier (SLC10A1) using HepaRG (AID 2283657; active = hit-call score of the fitted dose curve at least 0.9, where 1 is the maximum; inactive = score below 0.9); conditions: mRNA level, 48 h; actives raise or lower the signal
In short: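 HepaRG, 48 h exposure, 8-pt half-log curve from 100 uM in 0.5% DMSO, duplicates. Read-out: TaqMan qRT-PCR of SLC10A1 mRNA, normalized to three housekeeping genes. Gain/loss fit vs DMSO baseline.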

[17] = read-out: matrix metalloproteinase-1 (MMP1), MMP1 (gene 4312); experiment: LTEA_HepaRG_MMP1: Life Technologies and Expression Analysis (LTEA) Assay for matrix metalloproteinase-1 (MMP1) using HepaRG (AID 2283658; active = hit-call score of the fitted dose curve at least 0.9, where 1 is the maximum; inactive = score below 0.9); conditions: mRNA level, 48 h; actives raise or lower the signal
In short: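 HepaRG, ~100,000 cells/well, 48 h pre-culture; serum-free induction medium; test chemical 8 conc (max 100 uM, half-log), duplicate, 48 h; 0.5% DMSO; qRT-PCR MMP1, housekeeping-normalized; gain/loss fit vs DMSO.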

[18] = read-out: kallikrein-3 (KLK3), KLK3 (gene 354); experiment: LTEA_HepaRG_KLK3: Life Technologies and Expression Analysis (LTEA) Assay for kallikrein-3 (KLK3) using HepaRG (AID 2283652; active = hit-call score of the fitted dose curve at least 0.9, where 1 is the maximum; inactive = score below 0.9); conditions: mRNA level, 48 h; actives raise or lower the signal
In short: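 KLK3 transcript levels were measured by TaqMan qRT-PCR with normalisation to three housekeeping genes. HepaRG cultures received chemicals for 48 h at up to 100 uM (half-log, 8 points, 0.5% DMSO vehicle), fitted in both directions against DMSO.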

Measured: AC50

CCN(CC)C(=O)c1cccc(C)c1
inactive: [1] | [2] | [3] | [4] | [5] | [6] | [7] | [8] | [9] | [10]

CC(=O)[C@H]1CC[C@H]2[C@@H]3CCC4=CC(=O)CC[C@]4(C)[C@H]3CC[C@]12C
inactive: [1] | [2] | [3] | [4] | [5] | [6] | [11] | [7] | [12] | [10]

O=C(c1ccc(O)cc1O)c1ccc(O)cc1O
inactive: [1] | [2] | [3] | [4] | [6] | [7] | [8] | [14]
active: [13] 0.19 µM

CC(C)(c1ccc(O)cc1)c1ccc(O)cc1
inactive: [1] | [3] | [4] | [6] | [7] | [8] | [14]
active: [1] 40.5 µM and 37.7 µM | [2] 43.3 µM and 34.9 µM | [3] 41.6 µM and 39.4 µM | [4] 44.3 µM and 36.4 µM | [6] 35.2 µM | [7] 36.7 µM | [10] 47.4 µM and 24.4 µM and 46 µM

CCCCC(CC)CN1C(=O)C2C3C=CC(C3)C2C1=O (stereo not given)
inactive: [1] | [2] | [3] | [4] | [6] | [8] | [10]

CN(C)C(=O)Nc1ccc(Cl)c(Cl)c1
active: [16] 52.8 µM | [13] 36.6 µM
inactive: [1] | [2] | [3] | [4] | [6] | [7] | [15] | [8] | [17] | [10]

CCNc1nc(N)nc(Cl)n1
inactive: [1] | [2] | [3] | [4] | [6] | [7] | [8] | [10]

CC(C)CCCCCCc1ccc(O)cc1
inactive: [1] | [2] | [3] | [4] | [6] | [11] | [7] | [8] | [10]
active: [13] 20.6 µM | [14] 6.47 µM

CCCCOCCOCCOCc1cc2c(cc1CCC)OCO2
active: [2] 26.2 µM | [6] 10.7 µM | [16] 67.7 µM | [13] 34.2 µM
inactive: [1] | [3] | [4] | [11] | [7] | [18] | [15] | [8] | [17] | [14] | [10]

O=C(O)C1(C(=O)Nc2ccc(Cl)cc2Cl)CC1
active: [2] 41.9 µM
inactive: [1] | [3] | [4] | [5] | [6] | [7] | [8] | [10]
